Compounds with a hit are over-represented: about 1.7% of the library has one in this group of screens.
TLR9-MyD88 block = inhibitors of TLR9-MyD88 association in cells, primary screen, cell-based, CHO, BLA complementation, fluorescence; Toll-like receptor 9 (Homo sapiens) + Myeloid differentiation primary response protein …; AID 504734, 2011; CCF4 FRET ratio; inhibition, % at 4.98 µM; 0.21% of 340,000 active;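 active means inhibition above the mean over all tested compounds plus 3 SD, cut at about 21% in these data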;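 further: 0% = DMSO only wells and 100% = clavulanate BLA inhibitor control wells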
ABCB6 inh 2 = ABCB6 transporter inhibitors, primary screen, K562-ABCB6 cells, flow cytometry, MLPCN library; ATP-binding cassette sub-family B member 6 (Homo sapiens), Q9NP58; K562-ABCB6 porphyrin accumulation, 1 h; active compounds read low; fluorescence ratio to DMSO, % at 10 µM; 0.19% of 360,000 active; AID 602162, 2011;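 active means fluorescence ratio to DMSO below 75%, the collection mean minus 3 SD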;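 further: signal is porphyrin accumulated inside mitochondria; 100% equals median channel fluorescence of DMSO control wells; lower ratio means ABCB6 inhibition with less porphyrin fluorescence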
Target sequence (Q9NP58 whole entry, looked up): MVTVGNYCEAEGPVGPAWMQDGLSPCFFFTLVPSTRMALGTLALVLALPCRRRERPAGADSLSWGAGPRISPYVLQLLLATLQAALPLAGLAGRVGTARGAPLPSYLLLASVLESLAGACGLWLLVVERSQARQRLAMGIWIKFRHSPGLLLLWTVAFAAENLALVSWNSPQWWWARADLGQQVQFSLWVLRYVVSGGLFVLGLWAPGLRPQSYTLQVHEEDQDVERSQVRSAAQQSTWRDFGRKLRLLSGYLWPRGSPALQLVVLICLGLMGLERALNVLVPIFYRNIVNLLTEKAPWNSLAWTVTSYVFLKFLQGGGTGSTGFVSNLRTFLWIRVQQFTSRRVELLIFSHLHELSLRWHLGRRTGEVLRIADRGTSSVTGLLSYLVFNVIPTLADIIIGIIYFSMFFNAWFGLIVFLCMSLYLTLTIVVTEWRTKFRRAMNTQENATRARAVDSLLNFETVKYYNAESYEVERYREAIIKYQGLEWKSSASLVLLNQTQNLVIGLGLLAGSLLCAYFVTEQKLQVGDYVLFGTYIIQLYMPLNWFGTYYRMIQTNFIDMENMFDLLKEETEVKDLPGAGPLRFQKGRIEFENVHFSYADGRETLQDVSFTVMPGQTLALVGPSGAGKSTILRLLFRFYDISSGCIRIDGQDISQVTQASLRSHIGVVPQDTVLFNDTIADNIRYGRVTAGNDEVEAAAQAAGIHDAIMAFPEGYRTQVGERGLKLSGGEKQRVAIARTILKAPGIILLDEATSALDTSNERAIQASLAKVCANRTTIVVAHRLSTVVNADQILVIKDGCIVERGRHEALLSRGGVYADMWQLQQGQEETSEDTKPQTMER
Myeloid diff 2 = induction of myeloid progenitor differentiation, primary screen, cell-based, flow cytometry, MLPCN library | ER-HoxA9 myeloid progenitors, lysozyme-GFP differentiation | calls only at 10 µM | 1% of 360,000 active | AID 624256, 2012;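 active means normalized GFP-positive differentiation at or above the plate's own cutoff, the solvent-only control mean plus 3 SD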;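 further: cells exposed to compound for four days before flow analysis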
TLR4-MyD88 BLA = inhibitors of TLR4-MyD88 association in cells, primary screen, cell-based, HeLa CL3-4, BLA complementation, FRET ratio; Toll-like receptor 4 (Homo sapiens) + Myeloid differentiation primary response protein …; 0.18% of 200,000 active; inhibition, % at 8.4 µM; HeLa CL3-4 TLR4/MyD88 BLA complementation; in the data active means inhibition above about 25%;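 further: 0% = vehicle and 100% = reference inhibitor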
NOD2-RIPK2 inh = NOD2-RIPK2 binding disruptors in cells, primary screen, fluorescence, CHO cells, BLA complementation; Receptor-interacting serine/threonine-protein kinase 2 (Homo sapiens), O43353; CCF4 ratio; inhibition, % at 4.98 µM; 0.38% of 360,000 active; in the data active means inhibition above about 21%;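 further: 0% = vehicle only and 100% = reference blocker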
Myeloid diff = inducers of myeloid progenitor differentiation, confirmation, cell-based, GFP/Mac1 flow cytometry, cherry pick 01 | shares compounds with Myeloid diff 2 | ER-HoxA9 myeloid progenitors, GFP/Mac1 double-positive flow | calls only | 2% of 2,300 active;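 active means share of green or green-and-red cells above 9 and 9% in run 1 or 4 and 3% in run 2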
GFP autofluor = flagged as fluorescent in myeloid differentiation counter-screen | shares compounds with Myeloid diff 2 | ER-HoxA9 myeloid progenitors, no estrogen, GFP autofluorescence flow cytometry; vehicle wells 0%, positive control 100% | fluorescence response, % (no concentration beside the values) | 7.4% of 2,300 active;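 active means over 5% cells positive for green fluorescent reporter, or over 2% positive for both it and APC stain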;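 further: range taken on the double positive population between DMSO and positive control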
* hit, by the source's call; i = inactive; u = inconclusive; x = no result shown; + = active, no number.

SMILES | TLR9-MyD88 block | ABCB6 inh 2 | Myeloid diff 2 | TLR4-MyD88 BLA | NOD2-RIPK2 inh | Myeloid diff | GFP autofluor
CC[C@@]1(C(=O)OC)N[C@H](CN(C)S(=O)(=O)c2ccc(-c3ccccc3)cc2)[C@@H]2C(=O)N(C)C(=O)[C@@H]21 | -19 | 103 | i | x | -3 | i | 0
C=CCC1(NCc2ccco2)CCN(CC)CC1 | -8 | 97 | i | 2 | -2 | x | x
CCOC(=O)C(=CNc1cc(C)nn1-c1ccccc1)C(=O)OCC | -1 | 98 | i | 2 | 3 | i | 0
O=[N+]([O-])c1cccc(-c2ccc(/C=N/Nc3nc(N4CCCCC4)nc(N4CCCCC4)n3)o2)c1 | 5 | 97 | i | -10 | 7 | x | x
COc1ccc(N(CC(=O)NC2CCCC2)C(=O)Cn2nnc(-c3ccc(C)cc3)n2)cc1OC | 7 | 102 | i | 9 | -10 | i | 1
CCNC(=S)N/N=C/c1sc(N2CCCCC2)nc1-c1cccs1 | 3 | 131 | i | 18 | 4 | i | 0
O=S(=O)(NC1CCN(Cc2ccccc2)CC1)c1cccc2cccnc12 | 8 | 99 | i | -5 | -10 | i | 0
O=C1/C(=C/c2ccco2)CCc2ccccc21 | 4 | 94 | i | -7 | -5 | x | x
CCN(CC(=O)NCc1ccc(Cl)cc1)C(=O)CCC(=O)c1ccc(F)cc1 | 3 | 97 | + | x | -4 | i | 0
CCOC(=O)c1ccc(NC(=O)c2nc[nH]c2C(=O)N(C)CCO)cc1 | 1 | 98 | + | x | -4 | i | 0
CCOC(=O)N1CCN(C(=O)c2ccc3c(c2)ncn3C2CCCC2)CC1 | 2 | 102 | i | -5 | -4 | i | 0
CCN(CC)c1nc(N)c2c(N)nc3c(c2c1C#N)CC(c1ccccc1)O3 (centres undefined) | -7 | 110 | i | -17 | -5 | x | x
CCOc1ccc(-c2noc(-c3csc([C@@H]4C[C@H](O)[C@@H](CO)O4)n3)n2)cc1 | x | 95 | i | x | -7 | x | x
COc1ccccc1Nc1ncnc2ccccc12 | 2 | 100 | i | 11 | -5 | i | 0
c1ccc(Cn2ncc3c(NCc4ccco4)ncnc32)cc1 | -15 | 99 | i | -4 | 13 | i | 0
CCCn1cc(S(=O)(=O)CC(=O)NC2CCCCC2)c2ccccc21 | 0 | 100 | x | -13 | -4 | i | 0
COc1ccc(C)cc1NC(=O)n1ncc2cc(Cl)ccc21 | -5 | 107 | + | x | 2 | + | 0
N#CCN1CCC2(O)CCCCC2C1c1ccc2c(c1)OCO2 (centres undefined) | -9 | 100 | i | x | -11 | x | x
COCCCNC(=S)NC1CC2CCCC(C1)N2Cc1ccco1 (centres undefined) | 9 | 99 | i | -8 | 6 | i | 0
CC(C)C[C@H](NC(=O)N1CCn2c1nc1ccccc12)C(=O)N[C@@H](C(=O)O)c1ccccc1 | -16 | 100 | + | x | -2 | i | 0
Cc1nc(NC(=O)c2cc3c(s2)CCCCC3)sc1C(=O)N(C)C | -8 | 101 | i | 11 | -7 | x | x
Cc1ccccc1CC(=O)Nc1ccc(C(=O)N2CCCC2)cc1 | 8 | 93 | i | x | -5 | x | x
COc1ccc(CCNC(=O)C(C)n2nc(C)n3c(cc4occc43)c2=O)cc1OC (centres undefined) | -3 | 100 | i | x | -4 | x | x
CN(Cc1cc(Cl)cc(Cl)c1)CC(C(=O)c1ccccc1)c1ccccc1 (centres undefined) | 2 | 82 | u | x | -3 | x | x
COc1ccc(-n2c(N)c(C(=O)NCc3ccco3)c3nc4ccccc4nc32)c(OC)c1 | -3 | 106 | + | -5 | 3 | i | 4
SMILES | TLR9-MyD88 block | ABCB6 inh 2 | Myeloid diff 2 | TLR4-MyD88 BLA | NOD2-RIPK2 inh | Myeloid diff | GFP autofluor
CN=c1scc(-c2cccs2)n1/N=C/c1ccc(O)c(O)c1O | 0 | 102 | i | 2 | 8 | x | x
Cc1cc(C(=O)NNC2CC(=O)N(c3ccc4ccccc4c3)C2=O)c(C)o1 (centres undefined) | -5 | 90 | i | 0 | -5 | x | x
CCOC(=O)C1CCCN(C(=O)c2ccc3c(c2)OCO3)C1 (centres undefined) | -20 | 101 | i | 5 | -4 | x | x
O=S(=O)(c1ccc2c(c1)OCCO2)N1CCC(c2nc3ccc(Cl)cc3[nH]2)CC1 | 4 | 97 | i | -1 | 7 | i | 0
COC(=O)C1C(=O)C2=C(CC1C)NC(C)=C(C(=O)OC1CCCC1)C2c1ccc(N(C)C)cc1 (centres undefined) | 5 | 96 | i | -6 | -10 | x | x
COc1cc(OC)c2c(-c3cccc(-c4ccc(O)cc4)c3)cc(=O)oc2c1 | -1 | 106 | + | x | -2 | i | 5
CC(C)=CCC/C(C)=C/CNC(=O)C[C@H]1C[C@H](C(=O)N2CCCCC2)[C@@]2(C)c3[nH]c4ccc(Cl)cc4c3CCN2C1=O | -5 | 100 | + | x | -2 | i | 0
COc1ccc(CCC(=O)Nc2ccccc2C(F)(F)F)cc1 | 8 | 101 | i | -2 | 3 | x | x
Cc1ccc(S(=O)(=O)CCC(=O)Nc2nc(-c3ccccn3)cs2)cc1 | -5 | 99 | + | x | 7 | i | 1
COc1cc(OC)cc(C(=O)NNC(=O)c2ccccn2)c1 | -1 | 101 | + | 4 | -3 | i | 0
CC(Cl)C(=O)N1c2ccccc2CCc2ccccc21 (centres undefined) | 0 | 97 | i | x | 3 | x | x
COc1ccc(O)c(C2=Nc3ccccc3N=C(c3ccccc3)C2)c1 | 2 | 97 | i | x | -3 | x | x
S=C(Nc1ccc(Oc2ccccc2)cc1)NC1CCCCCC1 | -7 | 87 | i | -2 | -5 | x | x
COC(=O)c1c(NC(=O)CSc2nnnn2-c2ccccc2)sc2c1CCC(C(C)(C)C)C2 (centres undefined) | 4 | 102 | i | 9 | 5 | i | 0
O=C(O)C1CCCN1C(=O)NC1CCCCC1 (centres undefined) | -6 | 100 | i | x | -16 | x | x
Cn1c(N)c(C(=O)COC(=O)c2ccco2)c(=O)n(C)c1=O | 2 | 112 | + | -2 | 1 | i | 0
CCOc1ccc(NC(=O)COc2ccc(C(=O)NCC3CCCO3)cc2OC)cc1 (centres undefined) | -7 | 102 | i | x | -5 | x | x
C/C(O)=c1/ccc2cccc3nc(C)nc1c23 | 6 | 109 | + | 0 | -2 | i | 8.4*
c1cc2c(cc1NC1CCCCCC1)OCO2 | -16 | 110 | + | x | 11 | i | 0
